# Assay outcomes (PubChem)
# Shown are actives, neighbours in structure and some others; about 1.1% of the full set was active somewhere.
# PfHsp40 yeast: rescue of yeast from PfHsp40 toxicity, primary screen, S. cerevisiae, ATP luminescence. S. cerevisiae expressing PfHsp40, growth rescue. growth rescue, % at 12.5 µM. hit rate 0.68% among 340,000. AID 504582, 2011; in the data active = growth rescue above about 28%, passing the limit was not always enough; inconclusive = no clear call, values can overlap the other calls;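 note: yeast W303a lacking pdr1 and pdr3 grown in galactose medium; growth measured after three days at 30 °C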
# BioA inh: M. tuberculosis BioA enzyme inhibitors, primary screen, biochemical, plate reader, single point, HTS; 7,8-diaminopelargonic acid synthase BioA (Mycobacterium tuberculosis); purified M. tuberculosis BioA enzyme; inhibition, % at 9.99 µM; hit rate 0.096% among 360,000; in the data active = inhibition above about 40%; inconclusive = no clear call, values can overlap the other calls
# FadD28 FP inh: inhibitors of FadD28 bisubstrate probe binding, primary screen, biochemical, fluorescence polarization, single point; inhibition, % at 12.5 µM; hit rate 0.22% among 360,000; AID 588549, 2011; in the data active = inhibition above about 8.5%, passing the limit was not always enough; inconclusive = no clear call, values can overlap the other calls
# PrP 5UTR inh: inhibition of PrP 5' UTR reporter expression; cell-based PrP 5' UTR mRNA reporter, plate reader; inhibition, % (concentration not given with the values); hit rate 0.35% among 340,000; in the data active = inhibition above about 52%; note: 0 = median of the neutral control wells
# Yp Topo-I inh: Yersinia pestis topoisomerase I inhibitors, primary screen, biochemical, cleavage product accumulation, plate reader, single point; Y. pestis Topo-I cleavage product accumulation; activity, % at 10 µM; hit rate 0.064% among 360,000; DNA topoisomerase I (Yersinia pestis CO92); in the data active = activity above about 50%, passing the limit was not always enough; inconclusive = no clear call, values can overlap the other calls
# PrP UTR cherry: prion 5' UTR mRNA inhibition, cherry-pick retest. shares compounds with PrP 5UTR inh. cell-based prion protein 5' UTR reporter, plate reader. inhibition, % at 2.5 µM. hit rate 48% among 1,100; in the data active = inhibition above about 54%; inconclusive = no clear call, values can overlap the other calls
# The depositor's hits bear a star; ? = inconclusive; nt = no result given.
SMILES,PfHsp40 yeast,BioA inh,FadD28 FP inh,PrP 5UTR inh,Yp Topo-I inh,PrP UTR cherry
Cc1ccc(OCCC(=O)OCC(=O)c2c(N)n(CC(C)C)c(=O)n(C)c2=O)cc1,2.9,0.4,?,89.5*,6.1,1.5
CCCOc1ccc2cc(-c3ccccn3)c(=O)oc2c1,-0.4,-0.8,-3.4,77.8*,-1.9,57.0*
C[C@H](CO)N1C[C@H](C)[C@H](CN(C)Cc2ccc(-c3ccccc3)cc2)Oc2c(NS(=O)(=O)c3ccc(Cl)cc3)cccc2C1=O,nt,-6.5,nt,nt,nt,nt
Cc1cc(C2=NNC(=NC3CC3)SC2)c(C)n1-c1ccccc1F,-1.8,nt,-2.9,94.3*,0.9,96.2*
CCOc1ccc(-c2cnc3ccccc3n2)cc1,-0.3,0.0,-0.5,60.1*,11.1,?
CC(C)NC(=O)Nc1ccc2c(c1)C(=O)N([C@@H](C)CO)C[C@@H](C)[C@H](CN(C)C(=O)CCC(F)(F)F)OCCCC[C@@H](C)O2,nt,-0.2,nt,nt,nt,nt
CN(C)S(=O)(=O)c1ccc(C(=O)NCC2CC2(Cl)Cl)cc1 (configuration not stated),-1.1,nt,-0.1,63.4*,0.3,17.1
O=c1cc(-c2ccc(O)cc2)oc2ccc3ccccc3c12,-0.6,-1.8,nt,78.1*,0.9,72.8*
CCCCc1ccc(-c2ccc(Br)cc2)nc1,-0.1,-0.6,-2.7,-95.0,4.8,nt
COc1ccc(CN(C)C[C@H]2OCCCC[C@H](C)Oc3ccc(NS(=O)(=O)c4c(C)noc4C)cc3C(=O)N([C@H](C)CO)C[C@H]2C)cc1,nt,-2.1,nt,nt,nt,nt
C[C@H](CO)N1C[C@H](C)[C@@H](CN(C)Cc2ccncc2)Oc2ccc(NC(=O)Cc3cn(C)c4ccccc34)cc2CC1=O,nt,1.6,nt,nt,nt,nt
CC(C)NC(=O)Nc1ccc2c(c1)C(=O)N([C@H](C)CO)C[C@H](C)[C@@H](CN(C)CC1CC1)OCCCC[C@H](C)O2,nt,-1.5,nt,nt,nt,nt
CC(C)(C)NC(=S)N1CCC(C(=O)c2ccc(Cl)cc2)CC1,-1.3,7.4,-2.3,55.7*,-5.1,11.9
Cc1cc(C)nc(SCc2ccc(Cl)cc2)n1,0.2,1.0,-1.8,-11.2,15.7,nt
O=[N+]([O-])c1ccc(O)c(/C=N/Nc2ccccn2)c1,308.4*,-0.2,-2.0,54.1*,6.1,58.3*
COC(=O)C[C@@H]1CC[C@H]2[C@@H](COC[C@@H](O)CN2C(=O)Nc2cccc(F)c2)O1,nt,5.0,nt,nt,nt,nt
COC1C(O)C(C)OC(OC2CCC3(C)C(CCC4C3C(O)CC3(C)C(C5=CC(=O)OC5)CCC43O)C2)C1O (configuration not stated),-1.4,nt,-2.6,87.4*,-1.0,82.3*
CCn1nc([N+](=O)[O-])c(C(C#N)c2nc3ccccc3n2C)c(Cl)c1=O (configuration not stated),-1.6,1.7,1.0,-17.7,-2.3,nt
c1ccc(N(c2ccccc2)c2nc(N3CCCC3)nc(-n3ccnc3)n2)cc1,0.2,0.6,-3.6,-13.6,-0.2,nt
O=C(Nc1nccs1)c1cc2c(s1)CCCCC2,?,0.3,-2.2,63.7*,-1.7,72.1*
CC(C)NC(=O)N(C)C[C@H]1Oc2ccc(NC(=O)Nc3ccc(F)cc3)cc2C(=O)N([C@H](C)CO)C[C@H]1C,nt,-1.2,nt,nt,nt,nt
O=C(C[C@@H]1C[C@H]2c3cc(NC(=O)C4CCC4)ccc3O[C@H]2[C@@H](CO)O1)NCc1ccccc1,nt,-0.6,nt,nt,nt,nt
O=C1c2cccc3cc([N+](=O)[O-])cc(c23)C(=O)N1CCN1CCCC1,-0.1,0.4,-4.7,90.3*,-15.4,81.7*
CC(C)(C)CNC(=O)[C@]1(C)CCC[C@@]2(C)C3CC[C@@]4(C)C[C@]3(CCC21)CC4=O (some centres not stated),0.9,0.0,-2.4,-12.4,29.8,nt
CC(=O)O[C@H]1[C@H]2O[C@]23[C@@H]2CC[C@]4(O)C[C@@H](O)CC[C@]4(C)C2CC[C@]3(C)[C@H]1c1ccc(=O)oc1 (some centres not stated),0.1,0.3,-0.3,94.2*,-2.6,91.0*
CCc1ccc(-c2cn3nc(C)c(C)nc3n2)cc1,-1.9,-1.4,-2.0,84.7*,7.9,36.4
Cc1ccc(/C=C2/SC(=S)N(c3ccc(S(=O)(=O)Nc4nccs4)cc3)C2=O)cc1,-1.5,-2.8,-1.9,83.1*,-1.0,-35.2
COCC(=O)N(C)C[C@@H]1Oc2cc(C#CCN(C)C)ccc2S(=O)(=O)N([C@@H](C)CO)C[C@@H]1C,nt,-2.4,nt,nt,nt,nt
